Experimental data published in PubChem BioAssay (EPA / NIEHS).
Records with an inconclusive call do not appear. Activity calls are given as the source filed them. The calls were made as follows, unless noted: active = hit-call score of the fitted dose curve at least 0.9, where 1 is the maximum; inactive = score below 0.9.

What was measured:
[1] = IUF_NPC1_viability_72hr: Viability Assessment at 72 hours in the Leibniz Research Institute for Environmental Medicine (IUF) Neural Progenitor Cell Proliferation Assay (NPC1) (AID 2284209)
Outline: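 Single spheres (0.25-0.35 mm) of human fetal cortex-derived neural progenitor cells were grown in proliferation medium with EGF and FGF at 37C and 5% CO2. They were exposed for 72 h without renewal, and viability was read by alamar blue resorufin fluorescence.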

[2] = CCTE_Mundy_HCI_Cortical_Synap_Neur_Matur_BPCount: CCTE's Synaptogenesis and Neurite Maturation Assay in rat cortical cells for Branch Point Count, Mundy Lab (AID 2284211)
Outline: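 Rat primary cortical cultures, AraC added DIV 5; chemicals dosed DIV 7 through DIV 12. Fixed cells stained for MAP2, synaptophysin and Hoechst; neurite branch points counted by automated high-content imaging, fitted relative to DMSO.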

[3] = CCTE_Mundy_HCI_Cortical_NOG_NeuriteCount: CCTE's Neurite Outgrowth Assay in rat cortical cells for Neurite Count, Mundy Lab (AID 2284212);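 also: cells fixed about two days after chemical exposure began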
Outline: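 Neurite number per cell from high-content imaging of betaIII-tubulin immunostaining, with Hoechst nuclear counterstain.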

[4] = CCTE_Mundy_HCI_Cortical_NOG_NeuriteLength: CCTE's Neurite Outgrowth Assay in rat cortical cells for Neurite Length, Mundy Lab (AID 2284213)
Outline: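 Neurite length was read by high-content imaging of βIII-tubulin-labelled neurites in rat primary cortical cultures. Activity was fitted relative to DMSO.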

[5] = CCTE_Mundy_HCI_Cortical_Synap_Neur_Matur_NeuriteLength: CCTE's Synaptogenesis and Neurite Maturation Assay in rat cortical cells for Neurite Length, Mundy Lab (AID 2284214)
Outline: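 Rat primary cortical cultures, AraC added DIV 5, dosed DIV 7 through DIV 12 […]. Fixed, MAP2/synaptophysin immunostained with Hoechst; neurite length by high-content imaging, fitted in positive direction versus DMSO.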

[6] = CCTE_Mundy_HCI_Cortical_Synap_Neur_Matur_NeuriteSpotCountPerNeuron: CCTE's Synaptogenesis and Neurite Maturation Assay in rat cortical cells for Neurite Spot Count per Neuron Count, Mundy Lab (AID 2284215)
Outline: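 Rat primary cortical cells received AraC at DIV 5, then chemicals with a media change at DIV 7, and were fixed at DIV 12. Synaptophysin puncta on MAP2-stained neurites per neuron were counted by high-content imaging, fitted relative to DMSO.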

[7] = CCTE_Mundy_HCI_Cortical_Synap_Neur_Matur_SynapseCount: CCTE's Synaptogenesis and Neurite Maturation Assay in rat cortical cells for Synapse Count, Mundy Lab (AID 2284218)
Outline: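 Rat primary cortical cultures, AraC at DIV 5, chemical dosing DIV 7 to DIV 12 (288.33 h). Fixed cells stained for MAP2, synaptophysin and Hoechst; synapses per neuron counted by high-content imaging, loss of signal versus DMSO.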

[8] = CCTE_Mundy_HCI_Cortical_Synap_Neur_Matur_NeuriteCount: CCTE's Synaptogenesis and Neurite Maturation Assay in rat cortical cells for Neurite Count, Mundy Lab (AID 2284222);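 also: exposure from day 7 to day 12 in vitro with readout at day 12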
Outline: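 In this multiplexed morphology readout, rat primary cortical neurons are fixed at DIV 12 following dosing at DIV 7 and stained for MAP2, synaptophysin and nuclei. High-content image analysis yields neurite count.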

[9] = CCTE_Mundy_HCI_Cortical_Synap_Neur_Matur_CellBodySpotCount: CCTE's Synaptogenesis and Neurite Maturation Assay in rat cortical cells for Cell Body Spot Count, Mundy Lab (AID 2284223)
Outline: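 Rat primary cortical cultures received AraC at DIV 5 to arrest glia, were dosed with chemical at DIV 7 with media change, and were fixed at DIV 12 (288.33 h). Synaptophysin puncta on MAP2-positive cell bodies per neuron were counted by high-content imaging versus DMSO.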

[10] = UKN2_HCS_IMR90_cell_viability: Viability Assessment in the University of Konstanz (UKN) Leist Lab Neural Crest Cell Migration Assay in human induced IMR90 Pluripotent Stem Cells (UKN2) (AID 2284233);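 also: viability of neural crest cells differentiated from IMR90 iPSC measured by calcein-AM fluorescence imaging; cells exposed to compound for 24 h after a 24 h migration phase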
Outline: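 iPSC-derived (IMR90) neural crest cells seeded around silicone stoppers on PLO/laminin/fibronectin; after 24 h migration in N2-S with EGF/FGF, chemical added for 24 h. Calcein-AM/Hoechst stained 30 min, high-content imaged; bidirectional fit versus DMSO.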

[11] = CCTE_Mundy_HCI_Cortical_NOG_BPCount: CCTE's Neurite Outgrowth Assay in rat cortical cells for Branch Point Count, Mundy Lab (AID 2284237)
Outline: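 Measured 50.33 h after dosing, this morphology endpoint uses rat primary cortical cultures labelled for betaIII-tubulin. Branch points are quantified by high-content imaging, with DMSO as negative control and baseline.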

[12] = CCTE_Mundy_HCI_hNP1_Casp3_7: CCTE's Caspase-Glo 3/7 Assay in human neuroprogenitor cells for Apoptosis, Mundy Lab (AID 2284240)
Outline: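 Neuroepithelial-lineage stem cells from WA09 embryonic cells were treated with chemicals after 40–44 h of culture. Twenty-four hours later, caspase-3/7 activation was detected luminescently after a 30 min room-temperature reagent step, with DMSO as baseline.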

[13] = IUF_NPC2c_oligodendrocyte_migration_120hr: Leibniz Research Institute for Environmental Medicine (IUF) 120-hour Neural Progenitor Cell Migration Assay for Oligodendrocyte Migration (NPC2c) (AID 2284297);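 also: O4-positive oligodendrocyte migration distance divided by radial glia migration distance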
Outline: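 Human fetal cortex-derived neural progenitor spheres (0.3 mm) were plated on poly-D-lysine/laminin in N2 differentiation medium and exposed to 7 concentrations for 120 h, with half-medium renewal at day 3. Oligodendrocyte migration distance was normalized to radial glia migration, relative to DMSO.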

[14] = IUF_NPC2a_radial_glia_migration_120hr: Leibniz Research Institute for Environmental Medicine (IUF) 120-hour Neural Progenitor Cell Migration Assay for Radial Glia Migration (NPC2a) (AID 2284298)
Outline: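 Single 0.3 mm primary human fetal-cortex (GW 16-19) NPC spheres were plated on poly-D-lysine/laminin in N2 differentiation medium and exposed from day 0 for 120 h, half-medium refreshed day 3. Migration distance came from Hoechst nuclei-density imaging, relative to DMSO.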

[15] = IUF_NPC2a_radial_glia_migration_72hr: Leibniz Research Institute for Environmental Medicine (IUF) 72-hour Neural Progenitor Cell Migration Assay for Radial Glia Migration (NPC2a) (AID 2284299)
Outline: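 Human fetal neural progenitor spheres (0.3 mm) plated on poly-D-lysine/laminin in N2 differentiation medium and exposed from day 0 at 7 concentrations; radial glia migration distance from sphere edge measured at 72 h on brightfield images, mean of four directions, vs DMSO.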

[16] = IUF_NPC2b_neuronal_migration_120hr: Leibniz Research Institute for Environmental Medicine (IUF) 120-hour Neural Progenitor Cell Migration Assay for Neuron Migration (NPC2b) (AID 2284300)
Outline: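 Primary human fetal cortex neural progenitor spheres (0.3 mm) plated on poly-D-lysine/laminin in N2 differentiation medium, exposed 120 h with half-medium refresh at day 3. TUBB3-stained neuron distance from sphere core, normalized to radial glia migration, versus DMSO.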

[17] = IUF_NPC3_neuronal_differentiation_120hr: Leibniz Research Institute for Environmental Medicine (IUF) 120-hour Neuronal Differentiation Assay (NPC3) (AID 2284301)
Outline: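 Primary human fetal neural progenitor spheres (GW 16-19, 0.3 mm) plated on poly-D-lysine/laminin in N2 medium, exposed from day 0 for 120 h with half-medium refresh at day 3. TUBB3+ cells as percent of Hoechst nuclei in migration area; DMSO baseline.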

[18] = IUF_NPC4_neurite_length_120hr: Leibniz Research Institute for Environmental Medicine (IUF) 120-hour Neuronal Morphology Assay for Neurite Length (NPC4) (AID 2284302)
Outline: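 Human fetal cortex (GW 16-19) neural progenitor spheres, 0.3 mm, were plated on poly-D-lysine/laminin in N2 differentiation medium and exposed from day 0 for 120 h, half-feeding at day 3. Mean TUBB3+ neurite length (µm) came from skeletonized images, relative to DMSO.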

[19] = IUF_NPC5_oligodendrocyte_differentiation_120hr: Leibniz Research Institute for Environmental Medicine (IUF) 120-hour Oligodendrocyte Differentiation Assay (NPC5) (AID 2284304; active = hit-call score of the fitted dose curve at least 0.9, where 1 is the maximum;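 also: primary human fetal neural progenitor spheres plated to migrate and differentiate; share of O4-positive cells among Hoechst nuclei found by CNN image analysis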)
Outline: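 Primary human fetal (GW 16-19) neural progenitor spheres (0.3 mm) plated on poly-D-lysine/laminin in N2 differentiation medium, exposed from day 0 for 120 h with half-medium refresh at day 3; O4-positive cells as percent of Hoechst nuclei, CNN-identified, versus DMSO.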

[20] = IUF_NPC4_neurite_area_120hr: Leibniz Research Institute for Environmental Medicine (IUF) 120-hour Neuronal Morphology Assay for Neurite Area (NPC4) (AID 2284305; active = hit-call score of the fitted dose curve at least 0.9, where 1 is the maximum)
Outline: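 Human fetal cortex-derived neural progenitor spheres (0.3 mm, GW 16-19) plated on poly-D-lysine/laminin in N2 differentiation medium and exposed from day 0 for 120 h across 7 concentrations plus solvent control. Neurite area is mean pixel area per TUBB3-positive neuron via skeletonization, analysed relative to DMSO.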

[21] = IUF_NPC2-5_cytotoxicity_72hr: Cytotoxicity Assessment at 72 hours in the Leibniz Research Institute for Environmental Medicine (IUF) Neural Progenitor Cell Migration and Differentiation Assay for Cytotoxicity (NPC2-5) (AID 2284306; active = hit-call score of the fitted dose curve at least 0.9, where 1 is the maximum;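 also: LDH release into supernatant measured by resorufin fluorescence marking membrane damage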)
Outline: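 Human fetal (GW 16-19) neural progenitor spheres, 0.3 mm, plated on poly-D-lysine/laminin in N2 differentiation medium and exposed from day 0 to 7 concentrations plus solvent control (DMSO ≤0.1%). LDH-dependent resazurin-to-resorufin fluorescence in supernatant at 72 h.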

[22] = IUF_NPC2-5_cytotoxicity_120hr: Cytotoxicity Assessment at 120 hours in the Leibniz Research Institute for Environmental Medicine (IUF) Neural Progenitor Cell Migration and Differentiation Assay (NPC2-5) (AID 2284307; active = hit-call score of the fitted dose curve at least 0.9, where 1 is the maximum)
Outline: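 Human fetal neural progenitor spheres (0.3 mm, GW 16-19 cortex) were plated on poly-D-lysine/laminin in N2 differentiation medium and exposed for 120 h, with half-medium refresh at day 3. LDH release into supernatant was read by resorufin fluorescence.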

[23] = IUF_NPC2-5_cell_number_120hr: Cell Number Assessment at 120 hours in the Leibniz Research Institute for Environmental Medicine (IUF) Neural Progenitor Cell Migration and Differentiation Assay (NPC2-5) (AID 2284308);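 also: count of Hoechst-stained nuclei in migration zone around plated human neural progenitor spheres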
Outline: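 Primary human fetal neural progenitor spheres (GW 16-19, 0.3 mm) plated on poly-D-lysine/laminin in N2 differentiation medium, exposed from day 0 for 120 h with half-medium refresh at day 3; Hoechst-positive nuclei counted in migration area versus DMSO control.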

[24] = IUF_NPC2-5_viability_120hr: Viability Assessment at 120 hours in the Leibniz Research Institute for Environmental Medicine (IUF) Neural Progenitor Cell Migration and Differentiation Assay (NPC2-5) (AID 2284312)
Outline: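 Human fetal (GW 16-19) neural progenitor spheres of 0.3 mm were plated on poly-D-lysine/laminin in N2 differentiation medium and exposed from day 0 for 120 h, with half-medium refresh at day 3. Viability was read as alamar blue resazurin-to-resorufin fluorescence against DMSO.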

[25] = CCTE_Mundy_HCI_iCellGluta_NOG_NeuriteLength: CCTE's Neurite Outgrowth Assay in iCellGluta cells for Neurite Length, Mundy Lab (AID 2284318; active = hit-call score of the fitted dose curve at least 0.9, where 1 is the maximum)
Outline: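 Automated high-content imaging of betaIII-tubulin (Alexa Fluor-488) and Hoechst-stained cells gave neurite length, normalized to the DMSO baseline.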

[26] = IUF_NPC1_cytotoxicity_72hr: Cytotoxicity Assessment at 72 hours in the Leibniz Research Institute for Environmental Medicine (IUF) Neural Progenitor Cell Proliferation Assay (NPC1) (AID 2284332; active = hit-call score of the fitted dose curve at least 0.9, where 1 is the maximum;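 also: rising LDH signal means more cytotoxicity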)
Outline: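 Human fetal neural progenitor spheres (0.3 mm) in EGF/FGF proliferation medium, 37C, exposed 72 h without renewal. LDH release in supernatant read by resorufin fluorescence; gain of signal scored relative to dynamic range.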

[27] = CCTE_Mundy_HCI_iCellGluta_NOG_NeuronCount: CCTE's Neurite Outgrowth Assay in iCellGluta cells for Neuron Count, Mundy Lab (AID 2284340; active = hit-call score of the fitted dose curve at least 0.9, where 1 is the maximum;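 also: cells fixed about 48 h after compound addition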)
Outline: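 Neuron count read by automated high-content imaging of Hoechst 33342 and betaIII-tubulin/Alexa Fluor-488 labelling in human iPSC glutamatergic neurons. Activity fitted relative to DMSO.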

[28] = CCTE_Mundy_HCI_iCellGluta_NOG_NeuriteCount: CCTE's Neurite Outgrowth Assay in iCellGluta cells for Neurite Count, Mundy Lab (AID 2284342; active = hit-call score of the fitted dose curve at least 0.9, where 1 is the maximum;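 also: chemical exposure about 48 hours starting 2 hours after plating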)

Measured: AC50

[Cl-].[Cl-].[NH2-].[NH2-].[Pt+4]
active: [2] 0.029 µM | [17] 9.95 µM | [18] 33.2 µM | [21] 34.7 µM | [23] 28.4 µM | [25] 26 µM | [27] 85.7 µM | [28] 70 µM
inactive: all other assays above
